Experimental data as given in ChEMBL document CHEMBL3433997, “St. Jude Leishmania screening dataset” (2016).

target: Glucose transporter (Leishmania mexicana) (UniProt O61059); assay: ST_JUDE_LEISH: Cytotoxicity at 2uM final concentration against transgenic Leishmania Mexicana promastigotes LmGT2 that are glucose transport deficient and complemented with the L. Mexicana glucose transporter 2. Activity is measured by DNA content using SYBR green in vitro; assay type: functional

In order of rising inhibition:
1. O=C(NC(Nc1ccc([N+](=O)[O-])cc1)C(Cl)(Cl)Cl)c1ccc(Cl)cc1 (stereo not given)  -2.78%
2. O=C(O)C[C@H](NC(=O)c1cc(-c2ccc3c(c2)OCO3)no1)C(=O)O.O=C(O)C[C@H](NC(=O)c1conc1-c1ccc2c(c1)OCO2)C(=O)O  -2.23%
3. CCNc1cc(C(=O)N[C@@H](Cc2cc(F)cc(F)c2)[C@H](O)CNCc2cccc(C(F)(F)F)c2)cc(N2CCCCS2(=O)=O)c1  -1.62%
4. CCN1CCc2nc3ccccc3c(C(=O)Nc3ccc(C#N)cc3)c2C1  -1.04%
5. CCCCCCCCc1c(C)[nH]c(C)c(Cl)c1=O  -0.99%
6. COc1ccc(C(=O)Nc2nonc2-c2ccc(OC)c(OC)c2)cc1Cl  -0.55%
7. CCCn1c(O)nnc1SCC(=O)Nc1cc(Cl)ccc1Cl  -0.21%
8. Cc1cc(N[C@@H](Cc2ccccc2)C(=O)NCc2cccc(F)c2)nc(NCCOc2ccccc2)n1  -0.15%
9. CNCCNCc1ccc(-c2ccc(-c3nc4cc(F)ccc4[nH]3)cc2)cc1  0.13%
10. CC(C)CNCc1ccc(-c2cccc(CN(CCN(C)C)C(=O)NCCc3ccccc3)c2)cc1  0.23%
11. O=C(Cc1c[nH]cn1)Nc1cccc(-c2ccc(-c3nc4cc(F)ccc4[nH]3)s2)c1  0.26%
12. CC(=NNC(=N)N)c1ccc2c(ccc3ccccc32)c1  0.58%
13. CN(c1ccccc1)S(=O)(=O)c1cccc(NC(=O)c2ccc(-n3ccnc3)c([N+](=O)[O-])c2)c1  0.73%
14. Cc1ccc2nc(-c3ccc(C(=O)NC4CCN(Cc5ccccc5)CC4)cc3)[nH]c2c1C  0.84%
15. Nc1ncc(-c2ccc3ncccc3c2)c(N)n1  1.18%
16. CN1CCN(c2ccnc3ccc(NC(=O)Nc4ccc5c(c4)CCCC5=O)cc23)CC1  1.66%
17. COc1ccc(-c2cc(NCc3ccc(-n4ccnc4)cc3)nc(Nc3ccccc3)n2)cc1  1.83%
18. c1cc(CNCC2CCCO2)cc(-c2csc(-c3nc4ccccc4[nH]3)c2)c1 (stereo not given)  2.04%
19. CC(=O)Nc1ccc(CN2CCN(C(c3ccc(F)cc3)c3ccc(F)cc3)CC2)cc1  2.11%
20. O=C1C(c2ccccc2)=C(Nc2ccc([N+](=O)[O-])cc2)c2ccccc21  2.14%
21. CCN(CC)CCN(Cc1ccc(-c2ccc(Cl)s2)cc1)C(=O)Cn1c(CCc2cccc(F)c2F)nc(=O)c2ccccc21  2.15%
22. Cc1cc(N[C@@H](CC(C)C)C(=O)NCc2cccc(F)c2)nc(NCCc2ccccc2)n1  2.16%
23. Cc1nn(CC(C)C)c2sc(C(=O)Nc3nc(-c4ccccn4)cs3)cc12  2.33%
24. Cc1cccc2nc(-c3cccc(-c4ccc(NC(=O)C(C)C(=O)NC(C)C)cc4)c3)[nH]c12 (stereo not given)  2.38%
25. O=C(c1cc(C(=O)Nc2ccccc2)c(=O)n(-c2ccccc2)c1)c1cc(Cl)ccc1O  2.58%
26. O=C(Nc1nc2cc(S(=O)(=O)NCc3ccc(Cl)c(Cl)c3)ccc2n1CCCN1CCCC1)c1ccc(Cl)cc1  3.04%
27. CC(=O)Nc1ccc(CN(Cc2ccc(F)cc2)Cc2ccc3c(c2)OCO3)cc1  3.2%
28. CCOc1cc(C=NNc2nc(C)cc(-n3nc(C)cc3C)n2)ccc1O  3.45%
29. N#Cc1ccc2[nH]c(-c3cc(-c4cccc(F)c4)cnc3N)nc2c1  3.77%
30. CCCC(C)c1cnc2nc(N)nc(N)c2c1C (stereo not given)  4.24%
31. Cc1ccc(Oc2ccc(NC(=O)CNc3ccccc3N3CCCC3=O)cc2)cc1  5.01%
32. O=S(=O)(Nc1ccc2nccc(N3CCNCC3)c2c1)c1ccc2oc3ccccc3c2c1  5.02%
33. O=C(C=Cc1ccc(Cl)c(Cl)c1)NCCCCCN1CCCC(CCCNC(=O)c2cccs2)C1 (stereo not given)  5.16%
34. N#Cc1ccc(N(CCOc2ccc3c(c2)CCC(=O)N3)Cc2ccccc2C(F)(F)F)cc1C(F)(F)F  5.81%
35. CN1CCN(c2cccc(-c3nnc(-c4ccc(OCC(=O)NCc5cccc(C(F)(F)F)c5)c([N+](=O)[O-])c4)o3)c2)CC1  6.46%
36. COc1ccc2ncc(F)c(CCN3CC(O)C(CNCc4ccc5ccccc5c4)C3)c2n1 (stereo not given)  6.63%
37. Cc1ccc(N2C(N)=NC(N)=NC2(C)C)cc1Cl  8.05%
38. CCCCc1cc(NC2CCN(C)CC2)nc(Nc2ccccc2)n1  8.76%
39. COc1cc2nc(N3CCN(C(=O)c4ccco4)CC3)nc(NCc3ccccc3)c2cc1OC  11.1%
40. COc1ccc(CCNCCCCNCCc2ccc(OC)c3ccccc23)c2ccccc12  102%
